This is part of a sample that, as a whole, favours compounds with a hit. Of some 79,000 tested, about 15% had one in any assay. A number with no mark means an inactive call. Active and inactive are the calls of the source. Rule as the data show it: active = growth inhibition above about 70%; inactive = the rest.
Assays:
[1] = NCI Yeast Anticancer Drug Screen. Data for the rad50 strain (AID 155);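 also: 0% = growth of vehicle-only cultures of the same strain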; conditions: S. cerevisiae rad50 strain growth inhibition, stronger effect = higher value
Summary of the method: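 Compounds were tested on a yeast strain with an engineered DNA damage repair alteration; the reported value is growth inhibition normalised to vehicle treatment.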

[2] = NCI Yeast Anticancer Drug Screen. Data for the mec2-1 strain (AID 157); conditions: S. cerevisiae mec2-1 strain, stronger effect = higher value
Summary of the method: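 Mutant yeast (mec2-1) grown with compound; growth inhibition relative to vehicle control reported.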

[3] = NCI Yeast Anticancer Drug Screen. Data for the sgs1 mgt1 strain (AID 161);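 also: 0% = growth of cultures given vehicle only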; conditions: S. cerevisiae sgs1 mgt1 strain, stronger effect = higher value
Summary of the method: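 This yeast growth screen uses a strain with defined DNA-repair lesions; compound-treated growth is compared with vehicle-treated growth.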

[4] = NCI Yeast Anticancer Drug Screen. Data for the cln2 rad14 strain (AID 165);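 also: 0% = growth equal to vehicle treated cultures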; conditions: S. cerevisiae cln2 rad14 strain, stronger effect = higher value
Summary of the method: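 Readout is yeast growth inhibition versus vehicle-treated controls, using a strain with cln2 and rad14 alterations exposed to compound.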

[5] = NCI Yeast Anticancer Drug Screen. Data for the bub3 strain (AID 167); conditions: S. cerevisiae bub3 mutant strain, stronger effect = higher value
Summary of the method: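 Growth of a checkpoint-deficient yeast mutant is measured after compound exposure. Values represent inhibition relative to vehicle.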

[6] = NCI Yeast Anticancer Drug Screen. Data for the mlh1 rad18 strain (AID 175); conditions: S. cerevisiae mlh1 rad18 strain growth inhibition, stronger effect = higher value
Summary of the method: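 Genetically defined yeast (DNA repair-deficient) exposed to compounds; growth inhibition determined relative to vehicle.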

[7] = at 5.0 µM (retest, dose inferred, filed as 0.5)
[8] = at 50.0 µM (retest, dose inferred, filed as 5.0)

| Compound | growth inhibition [1, 7] | growth inhibition [1, 8] | growth inhibition ([1]; at 50.0 µM) | growth inhibition [2, 7] | growth inhibition [2, 8] | growth inhibition ([2]; at 50.0 µM) | growth inhibition [3, 7] | growth inhibition [3, 8] | growth inhibition ([3]; at 50.0 µM) | growth inhibition [4, 7] | growth inhibition [4, 8] | growth inhibition ([4]; at 50.0 µM) | growth inhibition [5, 7] | growth inhibition [5, 8] | growth inhibition ([5]; at 50.0 µM) | growth inhibition [6, 7] | growth inhibition [6, 8] | growth inhibition ([6]; at 50.0 µM) |
| --- | --- | --- | --- | --- | --- | --- | --- | --- | --- | --- | --- | --- | --- | --- | --- | --- | --- | --- |
| OC[P+](CO)(CO)C12CC3CC(CC(C3)C1)C2 | 12% | 13% | 48.5% | 8% | 11% | 71.1% (active) | 35% | 49% | 69.8% | 18% | 30% | 67.8% | 5% | 40% | 78% (active) | 11% | 25% | 89% (active) |
| C1C2OC2C2C1C1CC2C2OC12 (centres undefined) | 1% | -3% | 7.9% | 0% | -4% | -12.8% | -3% | -15% | -2.55% | 2% | 2% | 19.4% | 1% | 1% | -12.9% | 1% | -1% | -0.1% |
| NC(CCCNc1nc(O)cc(=O)[nH]1)C(=O)O (centres undefined) | -166% | -176% | 18.2% | -51% | -54% | 13.4% | -66% | -68% | 7.3% | -63% | -80% | 66% | -68% | -73% | 0.7% | -127% | -125% | -5% |
| Nc1ccc(SSc2ccc(N)cc2)cc1 | -2% | 97% (active) | 93% (active) | -3% | 98% (active) | 61.5% | 2% | 97% (active) | 57.6% | -7% | 72% (active) | 94.1% (active) | 0% | 98% (active) | 95.3% (active) | -1% | 98% (active) | 96.4% (active) |
| N#Cc1c(SCc2ccc(Cl)cc2)nsc1Nc1ccc(Cl)cc1 | 90% (active) | 95% (active) | 86.2% (active) | 91% (active) | 95% (active) | 88% (active) | 91% (active) | 98% (active) | 87.2% (active) | 87% (active) | 97% (active) | 87.7% (active) | 86% (active) | 98% (active) | 21% | 93% (active) | 93% (active) | 86% (active) |
| O=C(O)C1CC2C3(Cl)C(Cl)=C(Cl)C(Cl)C2(CC1c1c2ccc(=O)c(O)c-2oc2c(O)c(O)ccc12)C3(Cl)Cl (centres undefined) | 5% | 96% (active) | 49.9% | 21% | 97% (active) | 49.6% | 3% | 97% (active) | -0.25% | 9% | 93% (active) | 53.2% | -2% | 96% (active) | 46.2% | 4% | 95% (active) | 51.5% |
| CN(C)CCC(=O)C(=Cc1cc(Cl)cc(Cl)c1)C(=O)CCN(C)C | 2% | 98% (active) | 96.3% (active) | -19% | 99% (active) | 99% (active) | 12% | 99% (active) | 85.2% (active) | 0% | 98% (active) | 40.6% | -8% | 98% (active) | 97.8% (active) | -4% | 97% (active) | 97.5% (active) |
| COc1ccc(C2Oc3c(cccc3OC)C=C2[N+](=O)[O-])cc1 (centres undefined) | 20% | 96% (active) | 40.5% | 23% | 98% (active) | 40.1% | 40% | 96% (active) | 37.7% | 12% | 92% (active) | -4.5% | 45% | 96% (active) | 45.2% | 33% | 98% (active) | 44% |
